The values below come from PubChem BioAssay (NCI).

SMILES strings stand for the structures. Where “and” joins values, the source holds several entries; their conditions need not be identical. Equal values may be shown once. Compounds without any hit were thinned out: in the full panel of roughly 83,000, 20% have a hit.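 Testing used 96-well plates and a 48-hour single-concentration exposure. Example: -40 means 40% of the starting cells died.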 Calls of active or inactive are those of the source. The calls were made as follows: active = growth percent below 10; inactive = the rest.

This assay has as its system MDA-MB-468 breast. Description: NCI-60 one-dose screen, 48 h (100 = growth as untreated, 0 = no growth, -100 = all killed). Conditions: 10 µM unless noted.
Regarding `Nc1c(Cl)cccc1[N+](=O)[O-]`, the growth is 115% (inactive). Take `O=C(N/N=C/c1cc2ccccc2c2ccccc12)c1cc(O)c(O)c(O)c1`: the growth is 64.9% (inactive).

`Cc1ccc2c(NCCCN(C)C)c3c(C)nn(C)c3nc2c1`: the growth is 22.1% (inactive).

For `COc1ccc(Cn2cnc3cc(C(=O)Nc4cccc5ccccc45)ccc32)c(OC)c1`, the growth was -31.6% [30 µM] (active). `Cc1nc2c(c(-c3ccccc3)n1)Cc1c(ccc3ccccc13)O2`: the growth was 90.5% (inactive).

With `O=c1oc2cc(OS(=O)(=O)C3CC3)ccc2c2c1CCCCCC2`, the growth was 39% (inactive). Consider `Clc1cc(Cl)cc(N2N=C(c3cccc(Nc4ccncc4)c3)CC2c2ccccc2)c1` (stereo not given), for which the growth was 37.9% (inactive). As to `CCCOC(=O)C1c2cc3c(cc2CC(C)C1C(=O)OCCC)OCO3` (stereo not given), the growth was 102% (inactive). Regarding `CCOC(=O)CC[C@H](NC(=O)c1ccc(N(C)Cc2cnc3nc(N)nc(N)c3n2)c2ccccc12)C(=O)OCC`, the growth was 27.1% (inactive). Regarding `CCOC(=O)Oc1c(OC)cc(C(=O)O[C@@H]2C[C@@H]3CN4CCc5c([nH]c6cc(OC)ccc56)[C@H]4C[C@@H]3[C@H](C(=O)OC)[C@H]2OC)cc1OC`, the growth was 98.8% (inactive). The value for `C[C@H]1[C@H](C)CC[C@]2(C(=O)O)CC[C@]3(C)C(=CC[C@@H]4[C@@]5(C)C/C(=C/c6cccnc6)[C@H](O)C(C)(C)[C@@H]5CC[C@]43C)[C@H]12` was 5.39% [100 µM] (active); that for `N#CC1=C(N)Oc2c(sc3c(Br)cccc23)C1c1ccc(F)cc1` (stereo not given) was 11% (inactive).

For the compound `Cc1c(C(=O)NCCC(=O)NO)sc2ncnc(Nc3ccc(NC(=O)Nc4cccc(C(F)(F)F)c4)cc3)c12`, the growth was 97.2% (inactive). As to `CCC(C)(CC)c1ccc(O)c(C)c1`, the growth was 101% (inactive). In the case of `O=C1/C(=C\c2cn(-c3ccccc3)nc2-c2ccc(-c3cccs3)cc2)CCc2ccccc21`, the growth was 36.1% (inactive). In the case of `COc1cc(Br)c(OC)cc1Br` it was 95.5% (inactive); in that of `C/C(=N\O)c1ccccn1`, 97.6% (inactive); in that of `CC1OC(n2c3ccccc3c3c4c(c5c6ccccc6[nH]c5c32)C(=O)N(CCN[C@H]2CCC[C@@H]2N)C4=O)CC(O)C1O` (stereo not given in full), -20% (active). On to `Cc1cc(Nc2ccc3c(c2)OCO3)c2cc3c(cc2n1)OCO3`, for which the growth was 26.5% (inactive). `CC(C)CSc1nc(-c2ccc(F)cc2)c(C#N)c(N2CCCCC2)n1`: the growth is 101% (inactive). In the case of `COc1cnc2c(c1)C(=O)c1c-2n(CCCNC2=NCCS2)c(=O)c2cc([N+](=O)[O-])ccc12` it was -39% (active). Regarding `COc1ccc(S(=O)(=O)c2ccc(F)cc2)cc1`, the growth was 105% (inactive). Turning to `C=C1C(=O)O[C@H]2[C@H]1CC/C(COC(=O)c1cccnc1N)=C\CC[C@@]1(C)O[C@@H]21`, the growth was 14.8% (inactive). Take `O=S(=O)(NCCNc1nccc(-c2c(-c3cccc(F)c3)nc3occn23)n1)c1ccc(C(F)(F)F)cc1`: the growth is 74.7% (inactive).

Turning to `COc1ccc(-c2cc(-c3ccccc3)nc(SCCCCCCC(=O)NO)n2)cc1`, the growth was 64.1% (inactive).

With `CN1CCN(C2=C(Cl)C(=O)c3ccccc3C2=O)CC1`, the growth is 57% (inactive).

Take `CCCCCCCCCCCCNC(=S)N/N=C/c1ccc(Cl)c(Cl)c1`: the growth is 104% (inactive). The value for `COc1ccc(NC(=O)CSc2nc3ccccc3c(=O)n2-c2ccccc2C(F)(F)F)c(OC)c1OC` was 93.2% (inactive). With `COc1ccc2c(c1)c(-c1nc(-c3cn(C)c4ncccc34)cs1)cn2CCCN1CCCCC1`, the growth is 70.9% (inactive). In the case of `Cc1nc(Cl)cc(N(c2cc(Cl)nc(C)n2)c2ncc(C(=O)Nc3c(C)cccc3Cl)s2)n1` it was 42.1% (inactive); in that of `CC(=O)Nc1cc(C)ccc1C`, 76% (inactive); in that of `COc1ccc(-c2nc(SCCC(C)C)nc(N/N=C\c3cccc([N+](=O)[O-])c3)c2C#N)cc1`, 12.7% (inactive). In the case of `COc1ccccc1C1OC2=Nc3cc(C)c(C)cc3NC2C1=O` (stereo not given) it was 66.2% (inactive); in that of `O=C(NC1CCN(Cc2ccccc2)CC1)c1cc(-c2cccnc2)nc2ccc(Cl)cc12`, 54.7% (inactive); in that of `CCN(CC)c1ccc(-c2cc(-c3cc(OC)c(OC)c(OC)c3)nc(N3CCC(O)CC3)c2C#N)cc1`, -48.2% (active).

As to `Cc1cc(F)cc(NS(=O)(=O)c2ccc(-c3cnc(C4CC4)o3)cc2)c1`, the growth was -1.16% (active). In the case of `O=[N+]([O-])c1ccc(NC(=S)NNC(=S)Nc2ccc(F)cc2)cc1` it was 74.6% (inactive). Consider `COc1ccc(-c2nc3c(N)c(CO)cnc3s2)cc1`, for which the growth was 57.6% (inactive).

On to `O=c1[nH]c([C@@H]2CCCN2)nc2c1oc1ccc(Cl)cc12`, for which the growth was 33.6% (inactive). In the case of `O=C(Nc1ccc(Br)cc1)c1cc(Br)ccc1O` it was -18.1% (active) and 15% (inactive).
